# Assay results as given in PubChem BioAssay (NCATS).
# Values joined by “and” are separate entries in the source; they are usually repeats but may differ in a detail not shown here. Equal entries are not always repeated. Records with an inconclusive call do not appear. Active and inactive are the calls of the source. Unless noted, the call rests on the fitted dose curve; in most records, active means well fitted curve in the direction sought with a large enough effect; inconclusive means small, poorly fitted or top-dose-only effect, or another doubt; inactive means no such curve, though single readings can be large; an effect the other way counts as inactive or inconclusive.
# Key:
# [1] = target: N-terminal Xaa-Pro-Lys N-methyltransferase 1 (Homo sapiens) (UniProt Q9BV86); assay: Confirmatory qHTS for Inhibitors of N-terminal methyltransferase 1 (NTMT1): MTaseGlo Assay (AID 1645874); conditions: NTMT1 enzyme, MTase-Glo SAH luminescence; series mostly up to 100 µM;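 further: luminescence from SAH made as NTMT1 methylates SPKRIA peptide using SAM; 0% = DMSO control and -100% = no-enzyme control; nearly all actives have a fitted effect of over 65% in size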
# How it was run: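 Room-temperature NTMT1 reaction, 30 min, with 100 uM SAM and 1 uM SPKRIA substrate; enzyme 125 nM. Read-out: MTase-Glo luminescence, normalized to no-enzyme and DMSO controls.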
# [2] = Primary qHTS for inhibitors of nuclear receptor binding SET domain protein 2 (NSD2) in an isogenic RCH-ACV NSD2 p.E1099K mutant (9B) (AID 1645876); conditions: RCH-ACV NSD2 E1099K (9B) viability, CellTiter-Glo, 72 h; series mostly up to 44.9 µM; further: potency means the concentration at half of the fitted maximal effect; nearly all actives have a fitted effect of over 70% in size
# [3] = Primary qHTS for inhibitors of nuclear receptor binding SET domain protein 2 (NSD2) in an RCH-ACV wild type WT cells (2C) (AID 1645877); conditions: RCH-ACV (leukaemia line) NSD2 WT (2C) viability, CellTiter-Glo, 72 h; series mostly up to 44.9 µM; further: potency means the concentration at half of the fitted maximal effect; nearly all actives have a fitted effect of over 70% in size
# [4] = target: Cytochrome P450 2D6 (Homo sapiens) (UniProt P10635); assay: Cytochrome P450 family 2 subfamily D member 6 (CYP2D6) small molecule antagonists: luciferase biochemical (cell-free) qHTS assay (AID 1645840; active means well fitted curve in the direction sought with a large enough effect in the repeat runs; an effect the other way counts as inactive or inconclusive; further: on the % scale 0 is the no-effect control and ±100 the full control effect; nearly all actives have a fitted effect of over 55% in size); conditions: P450-Glo CYP2D6 enzyme, luciferin luminescence, 1 h; series mostly up to 57.4 µM
# How it was run: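 P450-Glo CYP2D6 system: proluciferin substrate converted by enzyme to luciferin, read by luminescence proportional to activity. Enzyme-substrate mix with compound 10 min at room temperature, then NADPH regeneration 1 h before detection reagent.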
# [5] = Primary qHTS for small molecule stabilizers of the endoplasmic reticulum resident proteome: Secreted ER Calcium Modulated Protein (SERCaMP) assay (AID 1508630); conditions: SH-SY5Y GLuc-SERCaMP (Gaussia luciferase released on ER calcium loss) secretion, thapsigargin, luminescence; series mostly up to 38.4 µM; further: on the % scale 0 is the no-effect control and ±100 the full control effect
# How it was run: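 The SH-SY5Y reporter protocol was run at 3 concentrations up to 38.3 uM (primary) or 11 concentrations (follow-up): 16 h compound, 100 nM thapsigargin for 4 h, then extracellular luciferase luminescence.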
# [6] = target: Catechol O-methyltransferase (Homo sapiens) (UniProt P21964); assay: Confirmatory Screen for Target Class Profiling of Small Molecule Inhibitors of Methyltransferases (AID 1745852; calls by dose curve; further: potency means the concentration at half of the fitted maximal effect); conditions: MTase-Glo luminescence, SAH detection, recombinant enzyme; measured here: COMT max response; stronger effect = lower value
# [7] = target: Guanidinoacetate N-methyltransferase (Homo sapiens) (UniProt Q14353); assay: as above; conditions: MTase-Glo luminescence, SAH detection, recombinant enzyme; activity change, negative = inhibition: at 57.3 µM (top of the series) unless noted
# Catechol O-methyltransferase (Homo sapiens), sequence (P21964 whole entry, looked up): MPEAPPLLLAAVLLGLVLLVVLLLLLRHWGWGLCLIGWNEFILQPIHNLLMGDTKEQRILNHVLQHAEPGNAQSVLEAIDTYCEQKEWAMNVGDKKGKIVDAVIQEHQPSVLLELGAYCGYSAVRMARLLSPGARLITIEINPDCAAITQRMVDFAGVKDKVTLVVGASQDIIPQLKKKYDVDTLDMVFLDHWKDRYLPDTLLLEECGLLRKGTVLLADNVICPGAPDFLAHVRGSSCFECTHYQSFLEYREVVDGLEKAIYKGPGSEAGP
# N-terminal Xaa-Pro-Lys N-methyltransferase 1 (Homo sapiens), sequence (Q9BV86 whole entry, looked up): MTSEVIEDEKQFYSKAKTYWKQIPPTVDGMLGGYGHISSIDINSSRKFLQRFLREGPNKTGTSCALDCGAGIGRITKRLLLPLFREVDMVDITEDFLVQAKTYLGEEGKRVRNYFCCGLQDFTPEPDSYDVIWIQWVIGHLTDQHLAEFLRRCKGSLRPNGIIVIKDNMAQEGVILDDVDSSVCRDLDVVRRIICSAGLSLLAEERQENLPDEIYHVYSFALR
# Cytochrome P450 2D6 (Homo sapiens), sequence (P10635 whole entry, looked up): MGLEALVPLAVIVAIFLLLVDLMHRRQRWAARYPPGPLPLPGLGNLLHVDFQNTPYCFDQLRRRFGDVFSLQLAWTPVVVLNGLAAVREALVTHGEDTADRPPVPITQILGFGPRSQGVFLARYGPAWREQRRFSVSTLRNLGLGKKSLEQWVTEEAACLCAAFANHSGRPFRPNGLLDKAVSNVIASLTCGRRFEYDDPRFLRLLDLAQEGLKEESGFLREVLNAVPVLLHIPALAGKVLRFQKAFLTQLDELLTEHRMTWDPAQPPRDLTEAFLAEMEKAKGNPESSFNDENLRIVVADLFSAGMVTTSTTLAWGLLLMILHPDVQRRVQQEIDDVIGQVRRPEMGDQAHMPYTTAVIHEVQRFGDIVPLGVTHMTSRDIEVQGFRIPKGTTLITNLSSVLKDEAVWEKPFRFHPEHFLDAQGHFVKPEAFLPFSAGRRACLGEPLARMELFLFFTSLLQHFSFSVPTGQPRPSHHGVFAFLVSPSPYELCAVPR
SMILES,Potency [1],Potency [2],Potency [3],Potency [4],Potency [5],activity [6],Potency [7]
OCc1ccc(-c2ccc(-c3ccc(CO)s3)o2)s1,inactive,50.2 nM (active) and 934 nM (active),31.7 nM (active) and 1.32 µM (active),,,,
CCCCOc1c(C(=O)c2c(F)cc(C)cc2F)cnc2n[nH]cc12,,817 nM (active),578 nM (active) and 235 nM (active),inactive,,,
Cc1nc(Nc2n[nH]c3c2CN(C(=O)N[C@H](CN(C)C)c2ccccc2)C3(C)C)c2sccc2n1,,10.3 nM (active) and 11.8 nM (active),16.3 nM (active) and 11.8 nM (active),,inactive,-6.29%,6.1 nM (active)
